From publication PMC7862700, “An all-to-all approach to the identification of sequence-specific readers for epigenetic DNA modifications on cytosine”

Legend:
Assay in all cases: DAPPL (digital affinity profiling via proximity ligation, sequencing); 10 mM Tris-HCl pH 7.5, 50 mM NaCl, 1 mM DTT, 4% glycerol, room temperature, 30 min; GST-TFs on glutathione beads, 16-mer random dsDNA library, 0.1% formaldehyde crosslink after washing; high values mean tight binding
FEV = target: T1, FEV (Homo sapiens, UniProt Q99581 1-238); conditions: protein: recombinant; tags: N-terminal GST; dsDNA, one strand shown
T1 sequence: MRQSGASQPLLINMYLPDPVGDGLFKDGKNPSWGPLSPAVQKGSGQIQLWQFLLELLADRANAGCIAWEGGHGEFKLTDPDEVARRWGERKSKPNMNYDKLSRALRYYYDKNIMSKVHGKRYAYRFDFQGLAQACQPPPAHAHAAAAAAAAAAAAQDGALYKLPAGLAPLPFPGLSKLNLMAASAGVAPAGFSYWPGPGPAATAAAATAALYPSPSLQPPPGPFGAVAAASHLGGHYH
Summary of the method: (§1)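 The binding signal reported is, for every hexamer, its read frequency for a factor over its read frequency for the tag-only sample. Reads came from pools of yeast-expressed, GST-fused human transcription factors on glutathione beads, barcoded with DNA and mixed with that sample, which were incubated with 200 nmole of a random double-stranded 16-mer DNA library in Tris/NaCl/DTT/glycerol buffer at room temperature for 30 min. After washing, the pools were crosslinked with 0.1% formaldehyde, proximity-ligated with BsaI/T4 ligase for 1 h at 37 °C, PCR-amplified and sequenced on an Illumina NextSeq500.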

ETV5 = ETV5 (Homo sapiens, UniProt P41161 1-510); conditions: protein: recombinant; tags: N-terminal GST; dsDNA, one strand shown
Summary of the method: as §1

HSF1 = HSF1 (Homo sapiens, UniProt Q00613 1-529); conditions: protein: recombinant; tags: N-terminal GST; chain copies: 3; dsDNA, one strand shown
Summary of the method: as §1

SPIC = target: T2, SPIC (Homo sapiens, UniProt Q8N5J4 1-248); conditions: protein: recombinant; tags: N-terminal GST; dsDNA, one strand shown
T2 sequence: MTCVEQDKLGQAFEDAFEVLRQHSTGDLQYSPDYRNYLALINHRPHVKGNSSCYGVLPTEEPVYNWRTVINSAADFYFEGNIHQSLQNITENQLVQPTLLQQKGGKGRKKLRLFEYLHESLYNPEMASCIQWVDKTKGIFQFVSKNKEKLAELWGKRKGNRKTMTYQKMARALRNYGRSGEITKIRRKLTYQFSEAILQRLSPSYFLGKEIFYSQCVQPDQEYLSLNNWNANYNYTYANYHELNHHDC
Summary of the method: as §1

ELF4 = ELF4 (Homo sapiens, UniProt Q99607 1-663); conditions: protein: recombinant; tags: N-terminal GST; dsDNA, one strand shown
Summary of the method: as §1

ELK4 = target: T3, ELK4 (Homo sapiens, UniProt P28324-2 1-405); conditions: protein: recombinant; tags: N-terminal GST; dsDNA, one strand shown
T3 sequence: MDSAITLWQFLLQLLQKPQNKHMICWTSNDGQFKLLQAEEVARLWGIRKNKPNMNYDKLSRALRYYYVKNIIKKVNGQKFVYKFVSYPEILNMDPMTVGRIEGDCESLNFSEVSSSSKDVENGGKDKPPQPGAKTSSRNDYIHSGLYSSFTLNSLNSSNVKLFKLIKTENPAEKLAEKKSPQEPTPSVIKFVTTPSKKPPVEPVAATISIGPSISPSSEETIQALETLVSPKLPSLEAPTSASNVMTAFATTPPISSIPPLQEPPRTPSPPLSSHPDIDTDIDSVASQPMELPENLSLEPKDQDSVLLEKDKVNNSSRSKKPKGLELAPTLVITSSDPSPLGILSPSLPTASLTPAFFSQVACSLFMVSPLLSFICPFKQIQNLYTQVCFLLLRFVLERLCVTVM
Summary of the method: as §1

ETV2 = target: T4, ETV2 (Homo sapiens, UniProt O00321 1-342); conditions: protein: recombinant; tags: N-terminal GST; dsDNA, one strand shown
T4 sequence: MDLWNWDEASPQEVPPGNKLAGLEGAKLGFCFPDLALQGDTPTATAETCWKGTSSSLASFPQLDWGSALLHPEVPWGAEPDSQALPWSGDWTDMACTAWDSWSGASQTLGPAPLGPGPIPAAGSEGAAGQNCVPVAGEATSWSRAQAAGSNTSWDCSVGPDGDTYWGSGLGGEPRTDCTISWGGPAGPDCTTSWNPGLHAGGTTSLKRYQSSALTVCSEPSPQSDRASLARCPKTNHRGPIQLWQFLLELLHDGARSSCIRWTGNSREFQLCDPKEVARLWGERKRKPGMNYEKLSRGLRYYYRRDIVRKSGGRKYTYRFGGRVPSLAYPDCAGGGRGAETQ
Summary of the method: as §1

ELF3 = target: T5, ELF3 (Homo sapiens, UniProt P78545 1-371); conditions: protein: recombinant; tags: N-terminal GST; dsDNA, one strand shown
T5 sequence: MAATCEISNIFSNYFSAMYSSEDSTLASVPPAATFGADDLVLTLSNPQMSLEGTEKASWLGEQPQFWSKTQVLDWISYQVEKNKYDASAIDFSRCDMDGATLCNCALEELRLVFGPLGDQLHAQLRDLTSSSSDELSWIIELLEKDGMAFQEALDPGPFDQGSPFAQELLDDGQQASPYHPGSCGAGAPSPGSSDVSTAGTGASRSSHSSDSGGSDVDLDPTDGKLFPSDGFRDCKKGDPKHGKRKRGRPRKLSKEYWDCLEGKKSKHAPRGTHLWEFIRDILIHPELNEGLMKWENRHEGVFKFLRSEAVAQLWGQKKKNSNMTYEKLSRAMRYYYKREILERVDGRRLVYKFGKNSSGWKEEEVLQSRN
Summary of the method: as §1

CRX = CRX (Homo sapiens, UniProt O43186 1-299); conditions: protein: recombinant; tags: N-terminal GST; dsDNA, one strand shown
Summary of the method: as §1

ETV1 = ETV1 (Homo sapiens, UniProt P50549 1-477); conditions: protein: recombinant; tags: N-terminal GST; dsDNA, one strand shown
Summary of the method: as §1

ERF = target: T6, ERF (Homo sapiens, UniProt P50548 1-548); conditions: protein: recombinant; tags: N-terminal GST; dsDNA, one strand shown
T6 sequence: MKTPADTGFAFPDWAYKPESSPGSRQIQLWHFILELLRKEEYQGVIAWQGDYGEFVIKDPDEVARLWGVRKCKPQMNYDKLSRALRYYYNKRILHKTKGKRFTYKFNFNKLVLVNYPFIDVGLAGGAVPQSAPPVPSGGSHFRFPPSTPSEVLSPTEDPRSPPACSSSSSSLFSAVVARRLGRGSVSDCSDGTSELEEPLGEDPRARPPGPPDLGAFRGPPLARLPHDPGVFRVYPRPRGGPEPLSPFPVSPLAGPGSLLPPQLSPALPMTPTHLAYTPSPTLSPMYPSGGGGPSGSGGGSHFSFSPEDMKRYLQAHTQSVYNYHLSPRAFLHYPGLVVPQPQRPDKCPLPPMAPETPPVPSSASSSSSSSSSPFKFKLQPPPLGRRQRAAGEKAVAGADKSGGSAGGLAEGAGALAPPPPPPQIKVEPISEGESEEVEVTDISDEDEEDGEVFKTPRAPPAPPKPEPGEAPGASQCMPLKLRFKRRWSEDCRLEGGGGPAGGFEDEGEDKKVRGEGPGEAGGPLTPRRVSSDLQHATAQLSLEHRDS
Summary of the method: as §1

ETV3L = target: T7, ETV3L (Homo sapiens, UniProt Q6ZN32 1-361); conditions: protein: recombinant; tags: N-terminal GST; dsDNA, one strand shown
T7 sequence: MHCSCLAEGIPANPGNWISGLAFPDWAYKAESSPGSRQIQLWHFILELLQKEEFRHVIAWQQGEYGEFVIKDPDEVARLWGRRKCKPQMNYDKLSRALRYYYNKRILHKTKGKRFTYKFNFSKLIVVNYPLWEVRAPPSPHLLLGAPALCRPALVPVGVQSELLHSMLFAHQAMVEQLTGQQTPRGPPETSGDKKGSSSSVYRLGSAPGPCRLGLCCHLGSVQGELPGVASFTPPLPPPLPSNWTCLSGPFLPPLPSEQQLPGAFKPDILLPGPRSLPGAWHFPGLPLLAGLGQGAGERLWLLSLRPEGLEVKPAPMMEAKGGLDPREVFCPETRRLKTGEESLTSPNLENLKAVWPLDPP
Summary of the method: as §1

ETS2 = target: T8, ETS2 (Homo sapiens, UniProt P15036 1-469); conditions: protein: recombinant; tags: N-terminal GST; dsDNA, one strand shown
T8 sequence: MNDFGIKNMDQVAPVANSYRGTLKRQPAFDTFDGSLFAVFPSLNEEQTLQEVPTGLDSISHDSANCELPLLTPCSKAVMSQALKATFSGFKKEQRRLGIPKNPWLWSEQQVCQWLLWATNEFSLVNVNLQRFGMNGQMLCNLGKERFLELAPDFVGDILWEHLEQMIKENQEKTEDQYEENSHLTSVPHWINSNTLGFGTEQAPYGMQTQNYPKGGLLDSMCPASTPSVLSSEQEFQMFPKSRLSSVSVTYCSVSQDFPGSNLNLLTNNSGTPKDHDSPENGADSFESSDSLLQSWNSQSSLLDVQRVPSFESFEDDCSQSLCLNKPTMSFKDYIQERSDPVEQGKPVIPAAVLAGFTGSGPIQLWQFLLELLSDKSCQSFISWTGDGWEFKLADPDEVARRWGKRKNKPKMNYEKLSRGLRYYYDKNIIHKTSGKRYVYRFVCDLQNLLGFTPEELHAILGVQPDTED
Summary of the method: as §1

SPDEF = target: T9, SPDEF (Homo sapiens, UniProt O95238 1-335); conditions: protein: recombinant; tags: N-terminal GST; dsDNA, one strand shown
T9 sequence: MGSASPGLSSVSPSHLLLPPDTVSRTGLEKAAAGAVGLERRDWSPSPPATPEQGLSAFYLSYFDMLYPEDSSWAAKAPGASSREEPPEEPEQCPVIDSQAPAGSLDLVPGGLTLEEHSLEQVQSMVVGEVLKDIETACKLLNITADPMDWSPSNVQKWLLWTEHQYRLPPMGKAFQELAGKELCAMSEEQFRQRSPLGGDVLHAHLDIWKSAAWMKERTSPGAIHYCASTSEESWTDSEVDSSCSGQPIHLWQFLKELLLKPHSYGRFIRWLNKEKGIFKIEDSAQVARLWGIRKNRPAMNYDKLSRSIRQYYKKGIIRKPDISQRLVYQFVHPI
Summary of the method: as §1

ETV7 = target: T10, ETV7 (Homo sapiens, UniProt Q9Y603 1-341); conditions: protein: recombinant; tags: N-terminal GST; dsDNA, one strand shown
T10 sequence: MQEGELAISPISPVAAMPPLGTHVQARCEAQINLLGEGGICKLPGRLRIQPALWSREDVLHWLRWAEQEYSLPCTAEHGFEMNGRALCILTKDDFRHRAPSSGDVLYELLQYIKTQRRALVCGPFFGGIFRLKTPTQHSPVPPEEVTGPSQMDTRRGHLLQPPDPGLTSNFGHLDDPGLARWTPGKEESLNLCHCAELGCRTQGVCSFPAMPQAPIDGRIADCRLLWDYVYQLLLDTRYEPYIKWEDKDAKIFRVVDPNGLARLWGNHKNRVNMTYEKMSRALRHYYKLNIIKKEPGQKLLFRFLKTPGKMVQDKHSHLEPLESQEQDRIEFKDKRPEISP
Summary of the method: as §1

ELF5 = target: T11, ELF5 (Homo sapiens, UniProt Q9UKW6-2 1-255); conditions: protein: recombinant; tags: N-terminal GST; dsDNA, one strand shown
T11 sequence: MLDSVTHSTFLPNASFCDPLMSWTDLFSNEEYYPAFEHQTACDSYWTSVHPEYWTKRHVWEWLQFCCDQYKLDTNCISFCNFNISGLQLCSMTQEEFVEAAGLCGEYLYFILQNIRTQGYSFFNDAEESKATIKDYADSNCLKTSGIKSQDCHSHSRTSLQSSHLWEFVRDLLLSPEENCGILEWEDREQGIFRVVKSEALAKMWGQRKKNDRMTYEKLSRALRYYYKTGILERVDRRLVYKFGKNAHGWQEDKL
Summary of the method: as §1

ETV3 = target: T12, ETV3 (Homo sapiens, UniProt P41162-2 1-143); conditions: protein: recombinant; tags: N-terminal GST; dsDNA, one strand shown
T12 sequence: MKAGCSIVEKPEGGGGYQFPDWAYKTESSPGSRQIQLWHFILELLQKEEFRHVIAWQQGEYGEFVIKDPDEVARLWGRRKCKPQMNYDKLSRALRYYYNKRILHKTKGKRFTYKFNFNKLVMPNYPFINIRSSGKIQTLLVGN
Summary of the method: as §1

ETV6 = ETV6 (Homo sapiens, UniProt P41212 1-452); conditions: protein: recombinant; tags: N-terminal GST; dsDNA, one strand shown
Summary of the method: as §1

Sequence of ELF4 (Q99607 whole entry): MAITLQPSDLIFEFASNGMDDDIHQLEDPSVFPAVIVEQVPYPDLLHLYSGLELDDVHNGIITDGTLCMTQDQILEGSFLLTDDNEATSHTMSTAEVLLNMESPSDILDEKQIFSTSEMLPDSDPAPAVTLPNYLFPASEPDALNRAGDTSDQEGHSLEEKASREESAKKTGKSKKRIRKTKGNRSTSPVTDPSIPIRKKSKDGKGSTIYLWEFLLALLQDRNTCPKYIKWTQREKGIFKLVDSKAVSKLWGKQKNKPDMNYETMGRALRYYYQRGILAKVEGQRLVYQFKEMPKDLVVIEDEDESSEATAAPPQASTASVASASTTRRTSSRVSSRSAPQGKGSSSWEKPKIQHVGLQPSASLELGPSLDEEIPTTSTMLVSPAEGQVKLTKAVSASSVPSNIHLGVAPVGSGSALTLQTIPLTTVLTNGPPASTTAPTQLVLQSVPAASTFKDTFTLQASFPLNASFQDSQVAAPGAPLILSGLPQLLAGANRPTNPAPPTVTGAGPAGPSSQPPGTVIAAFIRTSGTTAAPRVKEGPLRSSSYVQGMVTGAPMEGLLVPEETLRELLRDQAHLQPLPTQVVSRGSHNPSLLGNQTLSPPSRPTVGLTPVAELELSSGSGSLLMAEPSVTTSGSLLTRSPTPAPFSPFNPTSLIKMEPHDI
Sequence of ETV1 (P50549 whole entry): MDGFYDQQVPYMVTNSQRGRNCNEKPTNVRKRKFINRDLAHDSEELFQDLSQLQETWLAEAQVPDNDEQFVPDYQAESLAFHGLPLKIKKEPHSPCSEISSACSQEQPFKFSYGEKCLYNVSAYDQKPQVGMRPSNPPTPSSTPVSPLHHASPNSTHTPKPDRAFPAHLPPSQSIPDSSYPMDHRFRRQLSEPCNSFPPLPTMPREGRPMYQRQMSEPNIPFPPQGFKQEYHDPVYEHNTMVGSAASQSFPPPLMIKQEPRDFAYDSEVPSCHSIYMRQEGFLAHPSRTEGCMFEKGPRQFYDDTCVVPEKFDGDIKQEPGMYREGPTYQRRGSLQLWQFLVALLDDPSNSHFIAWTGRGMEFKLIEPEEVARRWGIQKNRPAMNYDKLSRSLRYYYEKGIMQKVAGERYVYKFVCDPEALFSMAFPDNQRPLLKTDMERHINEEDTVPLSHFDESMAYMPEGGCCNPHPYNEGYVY
Sequence of ETV6 (P41212 whole entry): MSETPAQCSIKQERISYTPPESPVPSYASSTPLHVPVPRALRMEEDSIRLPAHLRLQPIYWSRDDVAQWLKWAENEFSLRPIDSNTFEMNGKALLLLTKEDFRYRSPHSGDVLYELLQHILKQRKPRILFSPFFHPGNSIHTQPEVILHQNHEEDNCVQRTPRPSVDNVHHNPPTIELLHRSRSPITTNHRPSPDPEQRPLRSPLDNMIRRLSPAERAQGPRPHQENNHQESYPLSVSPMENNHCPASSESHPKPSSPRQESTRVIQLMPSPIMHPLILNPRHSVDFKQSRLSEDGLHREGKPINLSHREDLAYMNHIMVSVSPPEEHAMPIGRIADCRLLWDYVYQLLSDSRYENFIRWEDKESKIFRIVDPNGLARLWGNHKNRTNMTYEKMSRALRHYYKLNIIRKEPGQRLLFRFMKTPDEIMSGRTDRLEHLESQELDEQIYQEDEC
Sequence of ETV5 (P41161 whole entry): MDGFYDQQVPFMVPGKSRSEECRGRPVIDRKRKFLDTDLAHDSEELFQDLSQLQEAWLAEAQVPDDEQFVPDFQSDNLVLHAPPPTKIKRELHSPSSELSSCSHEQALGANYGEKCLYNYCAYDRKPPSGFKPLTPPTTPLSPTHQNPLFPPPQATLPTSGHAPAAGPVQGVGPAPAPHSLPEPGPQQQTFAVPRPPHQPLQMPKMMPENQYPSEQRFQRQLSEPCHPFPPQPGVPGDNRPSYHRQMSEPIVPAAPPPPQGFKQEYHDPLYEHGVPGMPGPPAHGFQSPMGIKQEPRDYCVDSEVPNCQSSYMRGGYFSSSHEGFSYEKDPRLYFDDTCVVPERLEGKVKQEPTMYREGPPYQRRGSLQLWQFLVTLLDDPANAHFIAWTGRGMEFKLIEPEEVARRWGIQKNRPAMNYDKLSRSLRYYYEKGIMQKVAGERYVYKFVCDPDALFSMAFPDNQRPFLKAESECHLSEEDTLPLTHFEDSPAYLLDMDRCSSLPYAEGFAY
Sequence of HSF1 (Q00613 whole entry): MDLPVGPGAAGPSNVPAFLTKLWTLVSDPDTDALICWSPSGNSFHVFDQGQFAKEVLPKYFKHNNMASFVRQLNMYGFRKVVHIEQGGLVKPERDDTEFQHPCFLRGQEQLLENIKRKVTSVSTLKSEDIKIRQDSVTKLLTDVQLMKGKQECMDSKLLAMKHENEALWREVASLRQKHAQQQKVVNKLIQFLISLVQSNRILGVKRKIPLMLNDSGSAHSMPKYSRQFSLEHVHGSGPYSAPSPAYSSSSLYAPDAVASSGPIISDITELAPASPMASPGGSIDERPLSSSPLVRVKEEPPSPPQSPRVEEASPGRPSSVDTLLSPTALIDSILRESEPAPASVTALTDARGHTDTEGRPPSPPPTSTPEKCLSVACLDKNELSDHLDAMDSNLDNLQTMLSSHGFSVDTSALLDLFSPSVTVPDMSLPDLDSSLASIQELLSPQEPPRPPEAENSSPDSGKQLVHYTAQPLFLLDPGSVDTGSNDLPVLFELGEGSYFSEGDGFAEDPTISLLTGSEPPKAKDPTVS
Sequence of CRX (O43186 whole entry): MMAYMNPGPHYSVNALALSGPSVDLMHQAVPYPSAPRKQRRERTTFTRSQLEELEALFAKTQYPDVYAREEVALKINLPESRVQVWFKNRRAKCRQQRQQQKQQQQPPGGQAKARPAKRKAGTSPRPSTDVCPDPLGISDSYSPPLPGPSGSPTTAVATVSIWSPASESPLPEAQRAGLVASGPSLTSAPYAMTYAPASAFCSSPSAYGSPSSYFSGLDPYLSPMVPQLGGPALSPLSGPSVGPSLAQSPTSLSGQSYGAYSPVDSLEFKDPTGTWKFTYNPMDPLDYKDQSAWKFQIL

Sequence: GAATGT
- binding signal (FEV): 1.07 fold enrichment (6-mer frequency, TF over GST control)
- binding signal (ETV5): 1.07 fold enrichment (6-mer frequency, TF over GST control)
- binding signal (HSF1): 1.88 fold enrichment (6-mer frequency, TF over GST control)
- binding signal (SPIC): 1.11 fold enrichment (6-mer frequency, TF over GST control)
- binding signal (ELF4): 1.07 fold enrichment (6-mer frequency, TF over GST control)
- binding signal (ELK4): 1.07 fold enrichment (6-mer frequency, TF over GST control)
- binding signal (ETV2): 1.03 fold enrichment (6-mer frequency, TF over GST control)
- binding signal (ELF3): 1.2 fold enrichment (6-mer frequency, TF over GST control)
- binding signal (CRX): 1.02 fold enrichment (6-mer frequency, TF over GST control)
- binding signal (ETV1): 1.03 fold enrichment (6-mer frequency, TF over GST control)
- binding signal (ERF): 1.04 fold enrichment (6-mer frequency, TF over GST control)
- binding signal (ETV3L): 1.1 fold enrichment (6-mer frequency, TF over GST control)
- binding signal (ETS2): 1.06 fold enrichment (6-mer frequency, TF over GST control)
- binding signal (SPDEF): 1.16 fold enrichment (6-mer frequency, TF over GST control)
- binding signal (ETV7): 1.13 fold enrichment (6-mer frequency, TF over GST control)
- binding signal (ELF5): 1.08 fold enrichment (6-mer frequency, TF over GST control)
- binding signal (ETV3): 1.12 fold enrichment (6-mer frequency, TF over GST control)
- binding signal (ETV6): 1.03 fold enrichment (6-mer frequency, TF over GST control)
